# The whole screen tested about 350,000 compounds, of which about 1,600 (0.46%) were called active. The sample as a whole holds a higher share of actives than the screen did. A number with no mark means an inactive call.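 How the source made its calls: active means activation of at least 50%, plus an integration ratio under a set limit after plate pattern correction; inactive means the rest.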
# Test system: CRF-binding protein / CRF receptor 2 complex (human)
# Test: agonists of CRF-BP/CRF-R2 complex, primary screen, cell-based, HEK293, calcium dye fluorescence, uHTS (AID 588473);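 further: plate controls were neutral control wells without compound for no effect and CRF at EC100 for full effect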
# Details: calcium dye fluorescence (FLIPR), at 13.2 µM, stronger effect = higher value, percent of saturating CRF peptide response
row,Structure (SMILES),activation
1,Cc1cc2nc3c(=O)n(Cc4ccccc4)c(=O)[nH]c3nc2cc1N,89.5% (active)
2,O=C(CN(c1cc(C(F)(F)F)ccc1Cl)S(=O)(=O)c1ccccc1)NCc1cccnc1,1.6%
3,Cc1ccc(C(=O)N/C(=C\c2cccs2)C(=O)NCCc2ccccn2)cc1C,-0.29%
4,COc1ccc(C(=O)NNC(=O)c2cc(C)[nH]n2)cc1,-0.62%
5,CC(=O)Nc1ccc(OC(=O)COc2ccc(Br)cc2)cc1,0.61%
6,Cc1cc(C)c(S(=O)(=O)NCC(c2ccc3c(c2)OCO3)N2CCOCC2)c(C)c1 (stereo unspecified),-1.15%
7,Cc1onc(-c2ccccc2)c1C(=O)NNC(=S)NC(=O)c1ccc(F)cc1,181% (active)
8,COc1cccc(N2CC(NC(=O)c3ccc4ccccc4c3)CC2=O)c1 (stereo unspecified),-0.96%
9,CCN(CC)c1ccc2oc(=O)c(C)nc2c1,111% (active)
10,CCC(C)(C)NC(=O)/C=C/c1cc(OC)c(OC)c(S(=O)(=O)N2CCc3ccccc32)c1,3.27%
11,Cc1ccc(S(=O)(=O)N2CCCCC2)cc1NC(=O)c1cccnc1,6.52%
12,Cc1ccc(S(=O)(=O)Nc2nc(CN3CCOCC3)nc3sc(C)c(C)c23)cc1,3.71%
13,CC(C)c1ccc(NC(=O)Cn2ncc3ccccc32)cc1,-4.37%
14,CCNC(=S)N1CCN(S(=O)(=O)c2ccc(Cl)s2)CC1,3.39%
15,CCCc1c(C(=O)N/N=C(\C)CCc2ccc(OC)cc2)nnn1-c1nonc1N,-0.36%
16,CCOC(=O)CC1C(=O)NCCN1c1nc2c(C)cccn2c(=O)c1/C=C1\SC(=S)N(C(C)CC)C1=O (stereo unspecified),177% (active)
17,COCCCNC(=S)NC(=O)c1ccc([N+](=O)[O-])cc1,-0.87%
18,CCCc1cc(=O)n2[nH]c(SCc3ccccc3)nc2n1,1.41%
19,CCN1/C(=C\c2ccc3ccccc3[n+]2CC)Sc2cc(C)ccc21,200% (active)
20,O=S1(=O)C=C(SCCN2CCCC2)c2ccccc21,0.69%
21,COc1ccc(/C=C(\C#N)C(=O)ONC2=NCCCCC2)cc1,-0.53%
22,CC1=C/C(=N\S(=O)(=O)c2ccccc2)C(C(C)C)=CC1=O,81.3% (active)
23,CN(C)c1ccc(C=C2C(=O)OC3(CCCC3)OC2=O)cc1,23.8%
24,CC1(C)C2CCC13CS(=O)(=O)NC3C2 (stereo unspecified),-2.27%
25,CC1=CC(=C(C#N)c2nc3ccccc3s2)C=C(C)N1c1ccc(F)cc1F,119% (active)
26,O=[N+]([O-])c1cc(S(=O)(=O)NCCc2ccccn2)ccc1Cl,1.07%

# — PubChem BioAssay AID588473 (Sanford-Burnham Center for Chemical Genomics, 2011)
